Experimental findings from PubChem BioAssay (NCI) are described below.

Common to all, as to test: NCI-60 one-dose screen, 48 h (100 = growth as untreated, 0 = no growth, -100 = all killed)
What all share (conditions): 10 µM unless noted

For test [1], the system named is SK-MEL-2 melanoma.
Test [2] relates to SN12C renal.
The test system of test [3] is UO-31 renal.
For test [4], the system named is TK-10 renal.
Test [5] deals with ACHN renal.
Test [6] concerns CAKI-1 renal.
Test [7] relates to A498 renal.
Test [8] concerns CCRF-CEM leukemia.
The test system of test [9] is MOLT-4 leukemia.
In test [10] the test system is RPMI-8226 leukemia.
Test [11] deals with OVCAR-8 ovarian.
In test [12] the test system is OVCAR-5 ovarian.
Test [13] relates to OVCAR-4 ovarian.
Test [14] concerns SK-OV-3 ovarian.
For test [15], the system named is IGROV1 ovarian.
Test [16] relates to OVCAR-3 ovarian.
For test [17], the system named is HS 578T breast.
The test system of test [18] is NCI/ADR-RES ovarian.
Test [19] concerns SR leukemia.

This is part of a sample that, as a whole, favours compounds with a hit. Of some 83,000 tested, about 20% had one in any assay.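 How to read the values: 0–100, growth inhibition (40 = 60% inhibited); 0, no net growth; -100 to 0, cell death (-40 = 40% of starting cells died; -100 = all dead).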 Values without a mark were called inactive. Calls of active or inactive are those of the source. Rule for the calls: active = growth percent below 10; inactive = the rest.

`CC(C(=O)n1cc(-c2ccccc2)c(-c2ccccc2)c1)c1ccccc1` (stereo unspecified): the growth is 104% in test [1]; 108% in test [2]; 88.6% in test [3]; 98.8% in [4]; 115% in [5]; 91.6% in test [6]. In addition, the growth in [7] was 99.8%; in test [8] it was 103%; in test [9], 102%; in test [10] it was 98.2%; in test [11], 99.2%; in test [12] it was 106%. For the same compound, the growth in test [13] is 107%; in [14] it was 105%; in [15], 111%; in test [16], 118%; in test [17] it was 115%; in test [18], 106%.

For the compound `CCN(CC)CCCC(C)N=c1cc(Nc2cc(=NC(C)CCCN(CC)CC)c3cc(OC)ccc3o2)oc2ccc(OC)cc12` (stereo unspecified), the growth was -83.9% (active) in test [1]; -9.47% (active) in test [2]; -88.8% (active) in test [3]; -50.2% (active) in [4]; -14.1% (active) in test [5]; -39.7% (active) in [6]. Also, the growth in test [7] is -8.63% (active); in test [8], -41.7% (active); in test [9] it was -55.8% (active); in [10] it was -38.3% (active); in test [11] it was -1.52% (active); in [12], -28.3% (active). The growth in test [13] was -48.8% (active); in test [14], 7.55% (active); in test [15], -5.22% (active); in test [16], -20.8% (active); in test [17] it was 27.5%; in test [18], 3.48% (active).

For the compound `CCCCCCC[C@@H](O)CC(=O)N[C@H](CCCCN)C(=O)N[C@H](Cc1c[nH]c2ccccc12)C(=O)NC(CCCCN)C(=O)N[C@H](CC(C)C)C(=O)N[C@H](Cc1ccccc1)C(=O)N[C@H](CCCCN)C(=O)N[C@H](CCCCN)C(=O)N[C@H](CC(C)C)C(=O)N1CCCC1C(=O)N[C@H](CCCCN)C(=O)N[C@H](Cc1ccccc1)C(=O)N[C@H](CC(C)C)C(=O)N[C@H](Cc1c[nH]cn1)C(=O)N[C@H](CC(C)C)C(=O)N[C@H](C)C(=O)N[C@H](CCCCN)C(=O)N[C@H](CCCCN)C(=O)N[C@H](Cc1ccccc1)C(=O)O` (stereo partly specified), the growth in test [1] was -60.1% (active); in test [2], -40.7% (active); in test [3], -54.5% (active); in test [4] it was -80.4% (active); in test [5], -50.9% (active); in [6], -70.3% (active). The growth in test [7] was -54.1% (active); in [8] it was -39.6% (active); in test [9], -25.9% (active); in [19], -13.1% (active); in [11], -11.1% (active); in test [12] it was -63% (active). In addition, the growth in [15] is -29.4% (active); in test [16] it was -41.3% (active); in test [17], -42.4% (active); in test [18], -23.6% (active).

With `Cc1nc2scc(-c3ccccc3)n2c(=O)c1CCO`, the growth in test [1] was 124%; in test [2] it was 98.8%; in test [3], 72.5%; in [4], 99.9%; in test [5], 98.9%; in test [6] it was 80.5%. Besides, the growth in [7] was 86.8%; in test [8] it was 103%; in test [9] it was 106%; in [10], 102%; in [11] it was 109%; in test [12], 109%. In addition, the growth in [13] is 93.8%; in test [14], 105%; in [15], 98.1%; in test [16] it was 100%; in [17] it was 95%; in test [18], 112%.

With `COc1cc(/C=C2\CCCC3=C2NC(C)=NC3c2cc(OC)c(OC)c(OC)c2)cc(OC)c1OC` (stereo unspecified), the growth in [1] is 26.6%; in test [2] it was 10.8%; in [3] it was 51.1%; in test [4] it was 44.5%; in test [5], 12.5%; in test [6], 11.4%. Further, the growth is 16.3% in [7]; -19.1% (active) in test [8]; -22.9% (active) in test [9]; -15.1% (active) in test [10]; 5.87% (active) in test [11]; 10.8% in test [12]. Further, the growth was 42.2% in [13]; 43.9% in [14]; 30.7% in test [15]; 28% in test [16]; 48.6% in test [17]; 14.5% in test [18].

In the case of `Cc1cc(-c2ccccc2)c(C)n1Cc1ccc(Cl)cc1`, the growth in [1] is 31.2%; in [2], 49.3%; in [3], 50.5%; in test [4], 76.6%; in test [5], 54.8%; in test [6] it was 21.5%. The growth in test [7] was 23.8%; in test [8], 43.5%; in test [9] it was 17.1%; in [10], 44.1%; in test [11] it was 47.2%; in test [12], 64.5%. In addition, the growth in test [13] is 61.6%; in test [14], 62.2%; in test [15], 50.4%; in [16], 27.3%; in test [17], 50.6%; in [18], 14%.

As for `O=C(c1ccncc1)N1N=C(c2ccc(Cl)cc2)CC1c1c[nH]c2ccccc12` (stereo unspecified), the growth in test [1] was 83%; in test [2] it was 92.9%; in test [3] it was 45.2%; in test [4] it was 107%; in test [5] it was 94.8%; in [6], 90.2%. The growth is 80.5% in test [7]; 56.7% in [8]; 75.1% in test [9]; 57.5% in test [19]; 98.5% in test [11]; 105% in test [12]. The growth is 84.2% in test [14]; 79.3% in [15]; 95.5% in test [16]; 101% in test [17]; 97% in test [18].

Turning to `COc1ccc(/C=C2\CCCC3=C2NC(C)=NC3c2ccc(OC)c(OC)c2)cc1OC` (stereo unspecified), the growth in test [1] was 5.93% (active); in [2], 5.95% (active); in [3], 34.3%; in [4], 12.2%; in test [5], 9.82% (active); in test [6] it was 5.12% (active). Besides, the growth in test [7] is 5.88% (active); in [8], -20% (active); in test [9], -23.2% (active); in [10], -25.8% (active); in test [11], 3.09% (active); in [12] it was 4.73% (active). The growth in [13] is 21%; in [14], 6.97% (active); in test [15] it was 24.4%; in [16], 2.97% (active); in test [17] it was 59%; in test [18], 11.2%.
